G9a inh – G9a (human) methyltransferase inhibition | G9a H3K9 monomethylation, AlphaScreen, 2 h | 350,000 tested, 8.8% active | Potency, µM (doses to about 102 µM), for the others: at the highest dose activity, negative = inhibition, hits mostly inhibitors | Q96KQ7; also: potency is read from the fitted curve at half-maximal effect; % is scaled to controls: 0 for no effect and ±100 for the full control effect; nearly all actives have a fitted effect of over 75% in size
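Compounds were preincubated with 20 nM G9a for 15 min, after which biotinylated H3K9 peptide (500 nM) and SAM (20 uM) started a 2 h room-temperature reaction. Monomethylated product was quantified by antibody-based AlphaScreen chemiluminescence.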
JMJD2A Tudor – blocks the human JMJD2A Tudor domain. Potency, µM (top dose mostly 114 µM), without a hit: at the top dose activity change, negative = inhibition, hits mostly inhibitors. 390,000 tested, 4.4% active. AID 504339. O75164. AlphaScreen JMJD2A-Tudor / H3K4me3 peptide binding; also: potency is read from the fitted curve at half-maximal effect; % is scaled to controls: 0 for no effect and ±100 for the full control effect; nearly all actives have a fitted effect of over 50% in size
CtBP-E1A inh – CtBP/E1A binding inhibition. AlphaScreen GST-E1A/His-CtBP binding, 1536-well; active compounds read low. activity change, % (test concentration not listed). 340,000 tested, 0.49% active; in the data active = activity change below about -65%; inconclusive = mostly about -30% to -63%; also: % is scaled to controls: 0 for no effect and ±100 for the full control effect
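In 5 uL wells, 23 nL compound meets equimolar GST-E1A and His-CtBP (5X stock 125 nM each) for 2 h, 37 °C. Beads (5X, 50 ug/mL) then 1 h, 37 °C, dark.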
Six1-Eya2 blk – Six1/Eya2 interaction inhibition | AlphaScreen GST-Six1/His-Eya2 binding, biochemical; active compounds read low | activity change, % (test concentration not listed) | 360,000 tested, 0.56% active; in the data active = activity change below about -65%; inconclusive = mostly about -30% to -63%; also: % is scaled to controls: 0 for no effect and ±100 for the full control effect
Target sequence (O00167 whole entry, looked up): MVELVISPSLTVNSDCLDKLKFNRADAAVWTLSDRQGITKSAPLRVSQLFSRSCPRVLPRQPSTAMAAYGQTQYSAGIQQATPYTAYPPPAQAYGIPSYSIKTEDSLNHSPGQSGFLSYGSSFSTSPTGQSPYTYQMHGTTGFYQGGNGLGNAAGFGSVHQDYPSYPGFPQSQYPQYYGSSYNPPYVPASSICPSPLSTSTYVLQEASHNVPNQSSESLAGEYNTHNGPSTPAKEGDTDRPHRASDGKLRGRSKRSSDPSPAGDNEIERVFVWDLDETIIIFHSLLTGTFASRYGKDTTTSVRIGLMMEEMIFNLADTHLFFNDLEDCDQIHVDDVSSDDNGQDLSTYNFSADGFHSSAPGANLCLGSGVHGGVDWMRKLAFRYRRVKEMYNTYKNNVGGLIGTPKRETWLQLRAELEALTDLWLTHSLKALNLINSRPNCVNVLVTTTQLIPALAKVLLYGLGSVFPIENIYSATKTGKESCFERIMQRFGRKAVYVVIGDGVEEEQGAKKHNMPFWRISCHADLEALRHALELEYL
Target sequence (Q15475 whole entry, looked up): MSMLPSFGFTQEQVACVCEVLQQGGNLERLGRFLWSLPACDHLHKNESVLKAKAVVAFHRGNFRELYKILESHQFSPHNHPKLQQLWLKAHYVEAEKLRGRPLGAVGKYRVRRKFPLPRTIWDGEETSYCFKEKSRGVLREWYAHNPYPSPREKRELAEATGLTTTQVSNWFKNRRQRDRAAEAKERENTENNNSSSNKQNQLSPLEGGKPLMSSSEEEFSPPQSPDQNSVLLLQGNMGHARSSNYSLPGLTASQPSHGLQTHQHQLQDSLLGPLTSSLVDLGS
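AlphaScreen luminescence read after one hour at 37 °C in darkness. Pin-transferred compounds met GST-Six1 and His-Eya2 protein (5X stock 250 nM/500 nM) plus glutathione donor and Ni-chelate acceptor beads (5X, 50 ug/mL).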
HP1b binding inh – HP1-beta chromodomain-methylated histone interaction inhibition | 390,000 tested, 0.56% active | AlphaScreen HP1-beta / biotin-H3K9me3 peptide binding | Potency, µM (top dose mostly 114 µM), inactives show top-dose activity change, negative = inhibition, actives largely listed as inhibitors | P83916; also: potency is read from the fitted curve at half-maximal effect; nearly all actives have a fitted effect of over 70% in size
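Compound inhibition of the preformed complex between 50 nM HP1-beta and 50 nM biotinylated H3K9me3 peptide was read by AlphaScreen. Buffer was PBS pH 7.4 with 0.01% Tween-20. Incubations ran 30 min at room temperature, with 10 ug/mL donor/acceptor beads.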
BAZ2B block – blocks human BAZ2B. Q9UIF8. AlphaScreen BAZ2B-H3K14Ac peptide displacement. Potency, µM (doses to about 114 µM), for the others: top-dose activity change, negative = inhibition, hits mostly inhibitors. 360,000 tested, 4.4% active. AID 504333; also: potency is read from the fitted curve at half-maximal effect; % is scaled to controls: 0 for no effect and ±100 for the full control effect; nearly all actives have a fitted effect of over 60% in size
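AlphaScreen displacement: compounds (up to 110uM) incubated 30 min at room temperature with a preformed 50 nM BAZ2B/50 nM biotinylated H3K14Ac peptide complex in PBS pH 7.4 with Tween-20. Donor and acceptor beads at 10 ug/mL final added, 20 min light-protected before reading.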
Active calls of the source: *; ? = inconclusive; . = not tested or not shown; ! = not active in a repeat; [ ] = another dose, or the depositor's remark. A selection: hits, their analogues and other compounds. The true share with any hit is near 10%. Unless noted, calls follow the shape of the dose curve; as a rule, active = well fitted inhibition curve with a large enough effect; inconclusive = small, poorly fitted or top-dose-only effect; inactive = no such curve, though single readings can be large or run the other way.

SMILES	G9a inh	JMJD2A Tudor	CtBP-E1A inh	Six1-Eya2 blk	HP1b binding inh	BAZ2B block
COCCN(C(=O)CSc1nnc(-c2cccc(OC)c2)n1C)c1c(N)n(Cc2ccccc2)c(=O)[nH]c1=O	-39%	.	.	.	.	-1%
O=C(NCCO)Nc1ccc2nc(-c3ccco3)c(-c3ccco3)nc2c1	.	.	.	.	.	3.2µM*
CCOc1ccc(NC2CCN(C(C)=O)CC2)cc1	50µM*	-27%	0	-7	24%	0%
Cc1ccc(N2C(N)=C(C#N)C(c3cc(CN4CCOCC4)cs3)C3=C2CC(C)(C)CC3=O)cc1 (stereo unspecified)	50µM*	-9%	-15	25	25%	-13%
C=CCc1cc(Cl)ccc1OCCCNC(C)CC (stereo unspecified)	10µM*	22µM*	0	12	?	-31%
COCC1CCCN(Cc2cn(-c3ccccc3)nc2-c2ccc3c(c2)OCO3)C1 (stereo unspecified)	.	-10%	-5	11	7%[57 µM]	-16%
COc1ccccc1CNC(=O)c1oc2ccc(S(=O)(=O)N3CCOCC3)cc2c1C	8%[59 µM]	-14%	-15	4	-6%	-2%
O=C(NNc1ccccc1F)c1sccc1Cl	.	0%	.	.	62%	.
CC(C)Cn1c(N)c(/C=N/NC(=O)c2ccc(Cl)cc2)c(=O)n(C)c1=O	20%	-17%	22	5	-14%	-1%
Cc1nc(Cl)sc1C(=O)Nc1ccc(Cl)cc1	12%	5%	20	-5	55%	9%
Cc1ccc(C)n1-c1sccc1C(=O)O	13µM*	?	-6	-68*	?	18µM*
CC1CN(C(=O)N2c3ccccc3Sc3ccccc32)CC(C)O1 (stereo unspecified)	-42%[59 µM]	-13%	-2	2	16%	89µM*
Cc1cccc(NC(=O)CSCC(=O)N(CCC(C)C)c2c(N)n(Cc3ccccc3)c(=O)[nH]c2=O)c1	40µM*	-5%	6	-9	17%	-15%
Cc1cccc(OCCn2c(S(=O)(=O)O)nc3ccccc32)c1	.	-18%	8	0	7%	-6%
COC(=O)c1ccc(CNC(=O)C(NC(=O)c2ccco2)C(C)C)cc1 (stereo unspecified)	17%[59 µM]	-20%	2	60	-15%	-2%
Cc1ccccc1OCC(=O)N(Cc1ccc(C(C)C)cc1)C1CCS(=O)(=O)C1 (stereo unspecified)	3%[59 µM]	-15%	.	.	32%	-13%
C=CCN1C(=O)c2ccc(C(=O)N(C)CC(=O)Nc3c(C)cccc3C)cc2C1=O	50µM*	-8%	2	13	8%	1%
Cc1cc(C)c(S(=O)(=O)Nc2ccc(-c3cn4ccccc4n3)cc2)c(C)c1	?	?	?	?	-10%	?
CC(NCC1COc2ccccc2O1)C(=O)NCc1ccccc1 (stereo unspecified)	45µM*	1.3µM*	26	18	16µM*	35µM*
COc1ccccc1N=Nc1c(O)[nH]c2ccc(Br)cc12	-10%	45µM*	3	-5	-2%	3%
Cc1ccc(CN2CCNC(=O)C2CC(=O)O)cc1 (stereo unspecified)	16µM*	-4%	10	-3	36%	6%
Cc1cc(N2C(=O)C=CC2=O)c([N+](=O)[O-])cc1C	1.3µM*	6.3µM*	?	-17	5.6µM*	56µM*
Cc1cccc(NC(=O)CNC(=O)c2ccccc2Cl)n1	10%	-21%	4	1	18%	5%
Cc1ccc(C(=O)CC(SCC(=O)O)c2ccc([N+](=O)[O-])cc2)cc1 (stereo unspecified)	25µM*	?	.	19	50µM*	?
Cc1cc(NC(=O)CCCOc2ccc(Cl)cc2Cl)no1	1%[12.7 µM]	1%	19	-3	27%	-3%
CCOC(=O)[C@]12CCC=C1N(Cc1ccc3c(c1)OCO3)C(=O)[C@H](CC(=O)NCc1ccccc1)C2	.	.	16	-5	.	.
